Experimental data: the supplement of paper PMC9262897, “Low-cost anti-mycobacterial drug discovery using engineered E. coli” (Nature Communications, 2022)
Counter-ions that a name gives are not always drawn. ± gives the standard deviation of the averaged measurements.

Key:
Assay in all cases: growth (OD600 after 10 h); higher = more growth (less inhibition)
[1] = system: E. coli TESEC Alr+ wild-type control; details: compound 0.1 mM; raw OD600 reference: median of DMSO wells 0.241, cell-free background 0.041
Protocol: (§1)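 TESEC Mtb Alr E. coli, or the Alr+ wild-type control, in 384-well plates with Prestwick library compounds at 0.1 mM and 1% DMSO, across arabinose induction levels of 1E3 to 1E7 nM. Growth is read as OD600 after 10 h at 37 °C in triplicate biological replicates.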

E. coli TESEC Mtb Alr [2] = details: compound 0.1 mM
Protocol: as §1

E. coli TESEC Mtb Asd = details: compound 0.1 mM
Protocol: (§2)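 TESEC E. coli strains in which the native enzyme is deleted and replaced by arabinose-inducible Mtb Asd, DapB, CysH or TrpD, each grown in its selective medium. Strains were screened against the Prestwick library at 0.1 mM and 1% DMSO in 384-well format at low and high arabinose induction. Growth is read as OD600 after 10 h in triplicate.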

E. coli TESEC Mtb DapB = details: compound 0.1 mM
Protocol: as §2

[3] = system: E. coli TESEC Alr+ wild-type control; details: compound 0.1 mM; raw OD600 reference: median of DMSO wells 0.49, cell-free background 0.052
Protocol: (§3)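 TESEC Mtb Alr E. coli (ΔaraC ΔtolC ΔentC Δalr ΔdadX, arabinose-inducible Mtb Alr) or the Alr+ wild-type control strain, grown in defined M9-fructose medium without D-alanine in 96-well plates with Prestwick library compounds at 0.1 mM and 1% DMSO. Low Alr induction is 0.1 µM arabinose and high induction is 10 mM arabinose.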

E. coli TESEC Mtb Alr [4] = details: compound 0.1 mM; remark: listed apart in the source
Protocol: as §3

[5] = arabinose 1000 nM, raw OD600 reference: median of DMSO wells 0.294, cell-free background 0.041
[6] = arabinose 10000 nM, raw OD600 reference: median of DMSO wells 0.264, cell-free background 0.041
[7] = arabinose 100000 nM, raw OD600 reference: median of DMSO wells 0.201, cell-free background 0.041
[8] = arabinose 1000000 nM, raw OD600 reference: median of DMSO wells 0.193, cell-free background 0.041
[9] = arabinose 10000000 nM, raw OD600 reference: median of DMSO wells 0.146, cell-free background 0.041
[10] = arabinose induction (level): High, raw OD600 reference: median of DMSO wells 0.331, cell-free background 0.041
[11] = arabinose induction (level): Low, raw OD600 reference: median of DMSO wells 0.417, cell-free background 0.041
[12] = arabinose induction (level): High, raw OD600 reference: median of DMSO wells […], cell-free background 0.041
[13] = arabinose induction (level): Low, raw OD600 reference: median of DMSO wells 0.227, cell-free background 0.041
[14] = arabinose 100 nM, raw OD600 reference: median of DMSO wells 0.413, cell-free background 0.052
[15] = arabinose 10000000 nM, raw OD600 reference: median of DMSO wells […], cell-free background 0.052

SMILES | growth [1] | growth (E. coli TESEC Mtb Alr [2]; [5]) | growth (E. coli TESEC Mtb Alr [2]; [6]) | growth (E. coli TESEC Mtb Alr [2]; [7]) | growth (E. coli TESEC Mtb Alr [2]; [8]) | growth (E. coli TESEC Mtb Alr [2]; [9]) | growth (E. coli TESEC Mtb Asd; [10]) | growth (E. coli TESEC Mtb Asd; [11]) | growth (E. coli TESEC Mtb DapB; [12]) | growth (E. coli TESEC Mtb DapB; [13]) | growth [3] | growth (E. coli TESEC Mtb Alr [4]; [14]) | growth (E. coli TESEC Mtb Alr [4]; [15])
COc1ccc2[nH]c([S+]([O-])Cc3ncc(C)c(OC)c3C)nc2n1 (centres undefined) [Tenatoprazole] | 0.202 ± 0.008 | 0.192 ± 0.0066 | 0.227 ± 0.012 | 0.128 ± 0.0093 | 0.0829 ± 0.0019 | 0.134 ± 0.0048 | 0.388 ± 0.031 | 0.379 ± 0.065 | 0.184 ± 0.0083 | 0.201 ± 0.017 | 0.35 ± 0.01 | 0.397 ± 0.013 | 0.196 ± 0.035
CC(=O)Nc1c(I)c(C(=O)N[C@H]2C(O)O[C@H](CO)[C@@H](O)[C@@H]2O)c(I)c(N(C)C(C)=O)c1I (some centres undefined) [Metrizamide] | 0.246 ± 0.014 | 0.307 ± 0.014 | 0.273 ± 0.0038 | 0.238 ± 0.034 | 0.188 ± 0.0051 | 0.16 ± 0.0066 | 0.247 ± 0.017 | 0.352 ± 0.0067 | 0.218 ± 0.025 | 0.212 ± 0.013 | 0.61 ± 0.014 | 0.403 ± 0.012 | 0.334 ± 0.011
Cc1cn[nH]c1 [Fomepizole] | 0.242 ± 0.0098 | 0.2912 ± 0.0021 | 0.249 ± 0.0059 | 0.231 ± 0.024 | 0.178 ± 0.003 | 0.137 ± 0.0022 | 0.233 ± 0.036 | 0.364 ± 0.065 | 0.193 ± 0.014 | 0.215 ± 0.0091 | 0.554 ± 0.016 | 0.423 ± 0.011 | 0.367 ± 0.017
O=c1n(CCCN2CCN(c3cccc(Cl)c3)CC2)nc2ccccn12 [Trazodone hydrochloride] | 0.203 ± 0.0052 | 0.24 ± 0.011 | 0.235 ± 0.0052 | 0.159 ± 0.0089 | 0.105 ± 0.0032 | 0.13 ± 0.0034 | 0.242 ± 0.051 | 0.404 ± 0.099 | 0.189 ± 0.014 | 0.243 ± 0.057 | 0.471 ± 0.043 | 0.406 ± 0.0066 | 0.255 ± 0.028
CN(C)[C@@H]1C(=O)C(C(=O)NCNCCCC[C@H](N)C(=O)O)=C(O)[C@@]2(O)C(=O)C3=C(O)c4c(O)cccc4[C@@](C)(O)[C@H]3C[C@@H]12 [Lymecycline] | 0.178 ± 0.0022 | 0.221 ± 0.0059 | 0.18 ± 0.011 | 0.204 ± 0.016 | 0.0804 ± 0.0073 | 0.101 ± 0.0033 | 0.12 ± 0.0094 | 0.159 ± 0.0077 | 0.0866 ± 0.01 | 0.152 ± 0.0064 | 0.329 ± 0.017 | 0.312 ± 0.031 | 0.0693 ± 0.0019
COc1cc(Cc2cnc(N)nc2N)cc(OC)c1OC [Trimethoprim] | 0.0601 ± 0.0005 | 0.04863 ± 0.00047 | 0.0442 ± 0.00076 | 0.04953 ± 0.00035 | 0.04553 ± 0.0004 | 0.0534 ± 0.00081 | 0.0958 ± 0.044 | 0.0867 ± 0.014 | 0.0742 ± 0.0018 | 0.0572 ± 0.0041 | 0.0896 ± 0.0014 | 0.0922 ± 0.026 | 0.0701 ± 0.0035
CC(=O)Oc1cc(C(F)(F)F)ccc1C(=O)O [Triflusal] | 0.224 ± 0.0053 | 0.275 ± 0.0064 | 0.259 ± 0.0086 | 0.186 ± 0.019 | 0.177 ± 0.0042 | 0.14 ± 0.004 | 0.218 ± 0.009 | 0.367 ± 0.082 | 0.207 ± 0.0034 | 0.206 ± 0.015 | 0.555 ± 0.033 | 0.376 ± 0.011 | 0.315 ± 0.011
Oc1ccc(OCc2ccccc2)cc1 [Monobenzone] | 0.176 ± 0.0053 | 0.213 ± 0.017 | 0.249 ± 0.011 | 0.169 ± 0.004 | 0.134 ± 0.0036 | 0.161 ± 0.0038 | 0.314 ± 0.099 | 0.325 ± 0.025 | 0.2 ± 0.0057 | 0.21 ± 0.017 | 0.477 ± 0.012 | 0.395 ± 0.019 | 0.304 ± 0.018
